# Paper PMC5540273 (PLoS ONE, 2017)
# How the values were obtained:
# Conditions in all cases: concentration: 1 μM, replicates: in singlicate; n = 1
# [1] = tested on: T1, HASPIN
# T1 construct: gene GSG2
# [2] = tested on: HCK
# [3] = tested on: HIPK1
# [4] = tested on: HIPK2
# [5] = tested on: HIPK3
# [6] = tested on: HIPK4
# [7] = tested on: HPK1
# [8] = tested on: HUNK
# [9] = tested on: ICK
# [10] = tested on: IGF1R
# [11] = tested on: T2, IKK-alpha
# T2 construct: gene CHUK
# [12] = tested on: T3, IKK-beta
# T3 construct: gene IKBKB
# [13] = tested on: T4, IKK-epsilon
# T4 construct: gene IKBKE
# [14] = tested on: INSRR
# [15] = tested on: INSR
# [16] = tested on: IRAK1
# [17] = tested on: IRAK3
# [18] = tested on: IRAK4
# [19] = tested on: ITK
# [20] = tested on: JAK1(JH1domain-catalytic)
# 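Also: KINOMEscan kinase panel screen.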
SMILES,%Inh [1] [%],%Inh [2] [%],%Inh [3] [%],%Inh [4] [%],%Inh [5] [%],%Inh [6] [%],%Inh [7] [%],%Inh [8] [%],%Inh [9] [%],%Inh [10] [%],%Inh [11] [%],%Inh [12] [%],%Inh [13] [%],%Inh [14] [%],%Inh [15] [%],%Inh [16] [%],%Inh [17] [%],%Inh [18] [%],%Inh [19] [%],%Inh [20] [%]
CC(C)(C)c1ccc(C(=O)Nc2cn3cc(-n4ccnc4)ccc3n2)cc1,7,18,32,28,12,21,0,0,0,0,2,9,0,5,26,21,55,65,14,11
O=C(Nc1n[nH]c2cc(-c3cccs3)ccc12)C1CC1 [SB-731284],0,0,37,4,63,6,0,0,78,0,57,73,0,0,40,35,9,45,0,0
c1ccc(Oc2ccc(Nc3ccnc4cc(-c5ccc(CN6CCCCC6)o5)ccc34)cc2)nc1 [GW567143],6,79,0,0,8,0,20,0,0,15,12,8,0,5,10,24,0,6,10,0
COc1cc(Nc2nccc(N3CCC(NC(=O)Nc4ccc5c(c4)OCO5)C3)n2)cc(OC)c1OC (stereo not drawn) [GSK1379766],0,0,0,0,16,0,78,0,26,0,27,11,29,0,25,80,85,44,10,12
COC(=O)Nc1nc2ccc(Oc3ccc(CC(=O)Nc4cc(C(F)(F)F)ccc4F)cc3)cc2[nH]1 [GW680903],0,0,0,0,0,0,60,15,0,0,7,1,0,0,0,26,0,14,14,6
COC(=O)Nc1nc2cc(Oc3ccc(NC(=O)Nc4cccc(SC)c4)cc3)ccc2[nH]1.Cl [GW697999],0,12,5,0,1,36,30,28,0,5,35,0,10,0,0,36,24,12,26,2
CC(C)c1nc(-c2ccc(F)c(NS(=O)(=O)c3c(F)cccc3F)c2)c(-c2ccnc(Nc3ccc(N4CCOCC4)nc3)n2)s1 [GSK1804250],18,98.4,17,0,30,72,56,7,0,8,0,0,23,2,11,0,3,0,9,17
Fc1cc(Cl)ccc1Nc1ccnc2cc(-c3ccc(CN4CCSCC4)o3)ccc12 [GW560106],28,95.3,3,0,0,0,20,71,0,25,31,9,0,0,0,18,7,0,8,11
O=C(Nc1n[nH]c2nc(-c3cccc(O)c3)ccc12)C1CC1 [SB-711805],45,15,57,27,31,7,0,0,53,0,0,0,0,0,0,0,0,0,0,0
Cn1cc(-c2cnc(N)c3c(-c4ccc5c(c4)CCN5C(=O)Cc4ccccc4)csc23)cn1 [GSK2593074],0,86,21,0,7,0,94,0,100,0,0,0,59,13,12,0,5,0,23,0
Cc1cc(-c2c(-c3ccc(F)cc3)ncn2CCCN2CCOCC2)nc(N)n1 [SB-222517],0,27,44,0,18,0,12,0,0,10,0,0,0,26,8,0,0,0,6,0
COc1ccc(C2=C(Nc3cccc(O)c3)C(=O)NC2=O)cc1 [SB-390766],0,41,0,2,63,93.5,36,0,10,0,26,44,0,0,2,60,0,45,7,58
COc1ccc(C)c(Nc2ccnc(Nc3ccc(-c4cnc[nH]4)cc3)n2)c1.Cl [GW784041],0,63,48,0,0,30,0,0,0,12,0,0,0,0,0,0,35,0,18,100
N#CC1(c2cccc(C(=O)Nc3cccc(Oc4ccc5nc(NC(=O)C6CC6)sc5n4)c3)c2)CC1,38,98.3,6,0,0,78,40,32,0,0,0,0,0,0,0,0,0,0,0,8
Cl.Cl.NCC(NC(=O)c1cc(-c2cccnc2)c(-c2ccnc3[nH]ccc23)s1)c1ccccc1 (stereo not drawn) [GSK1323434],96.4,0,69,67,86,64,59,0,4,0,14,54,21,0,0,76,1,8,10,15
CNc1nccc(-c2ccc3c(N)n[nH]c3c2)n1 [GSK2206003],93,0,34,0,37,42,55,0,0,22,90,81,17,0,11,49,49,0,24,0
Cc1cccc(Nc2nc(N[C@H]3CCCC[C@H]3N)ncc2C(N)=O)c1.Cl [GSK986310],18,0,0,0,21,0,79,0,16,0,0,11,34,8,26,88,17,86,29,77

SMILES,%Inh [1] [%],%Inh [2] [%],%Inh [3] [%],%Inh [4] [%],%Inh [5] [%],%Inh [6] [%],%Inh [7] [%],%Inh [8] [%],%Inh [9] [%],%Inh [10] [%],%Inh [11] [%],%Inh [12] [%],%Inh [13] [%],%Inh [14] [%],%Inh [15] [%],%Inh [16] [%],%Inh [17] [%],%Inh [18] [%],%Inh [19] [%],%Inh [20] [%]
CN(C)CCOc1ccc(-c2cc(-c3ccc(Cl)c(O)c3)c(-c3ccncc3)[nH]2)cc1.Cl.Cl [SB-684387],18,51,2,0,1,4,39,0,0,0,9,82,30,0,14,16,0,0,0,20
O=C(O)C(F)(F)F.O=c1[nH]ccc2nc(N[C@@H]3CCNC3)nc(Nc3cc(Cl)cc(Cl)c3)c12 [GSK2188764],86,0,27,6,54,0,95.7,0,12,0,72,44,29,5,36,90.1,1,17,17,93.5
Cc1ccc(NC(=O)c2ccc(Cl)c(Cl)c2)cc1-c1ccc(C(=O)Nc2ccncc2)cc1 [GSK1398460],0,9,0,0,17,0,40,25,0,19,0,10,24,0,0,0,3,7,10,9
COc1cccc(C2=C(Nc3cccc(O)c3)C(=O)NC2=O)c1 [SB-390771],4,0,0,0,29,0,51,0,3,19,2,18,40,0,3,29,9,38,10,9
CN(c1ccc(NC(=O)N2CCN(CCCN3CCOCC3)CC2)cc1)c1ccnc(Nc2ccc(CS(C)(=O)=O)cc2)n1.Cl [GW830899],0,12,45,0,0,20,47,0,95.9,1,0,0,0,0,0,0,50,0,0,0
Cc1cccc(Nc2nc(NCCN)ncc2C(N)=O)c1 [GSK1292139],56,25,0,0,7,0,85,0,13,0,28,16,0,0,22,61,0,60,8,27
COc1cccc2c(-c3ccncc3)c(-c3ccc(F)cc3)nn12 [GW468513],15,0,0,0,10,4,37,18,9,9,0,14,3,9,11,28,24,7,8,0
Cn1cc(-c2ccc3c(c2)CCN3C(=O)Cc2cc(F)cc(F)c2F)c2c(N)ncnc21 [GSK2634140],32,0,0,0,15,0,57,12,0,21,0,12,75,0,0,7,6,0,20,1
Cc1ccc(O)cc1Nc1ccnc2ccc(C(C)(C)C)cc12 [GW856805],44,93.8,20,0,28,0,0,0,37,0,52,45,6,18,16,13,0,0,0,2
CCn1cnc2c(NCc3ccccc3)ncnc21 [SKF-96418],10,9,27,9,33,33,0,48,0,0,26,19,0,0,2,25,0,0,0,6
CCNC(=O)/C=C/c1n[nH]c2cc(Sc3ccccc3C(=O)NC)ccc12,14,7,23,2,22,0,8,0,0,10,26,20,8,34,0,33,9,0,0,0
Cl.O=C(Nc1ccc(Oc2ccc3[nH]c(NC(=O)c4ccco4)nc3c2)cc1)Nc1cc(C(F)(F)F)ccc1F [GW683134],0,58,0,0,11,88,40,0,0,17,85,49,0,55,52,20,0,23,8,91.2
COc1ccc(NC(=O)c2ccoc2)cc1-c1ccc(C(=O)NCC2CC2)cc1 [GW810437],23,26,5,18,7,6,0,31,13,0,0,0,0,0,10,6,0,0,4,0
CN(C)CCNS(=O)(=O)c1ccc(-c2ccnc3[nH]ccc23)cc1 [GSK977620],84,0,82,82,90.5,43,42,0,5,2,85,98.8,2,0,0,55,45,17,54,12
Cc1ccccc1CC(=O)N1CCc2cc(-c3cn(C)c4ncnc(N)c34)ccc21 [GSK2603346],0,13,0,0,1,0,74,0,0,0,12,28,49,8,0,0,0,6,20,5
CCn1c(-c2nonc2N)nc2c(-c3ccccc3)ncc(OCCCN)c21.O=C(O)C(F)(F)F.O=C(O)C(F)(F)F [GSK260205],9,0,0,0,38,0,0,0,10,0,32,16,3,0,0,29,0,21,14,11
